# Laboratory results taken from the supplement of paper PMC6853941.
# A number with no mark means an inactive call.
# System: MCF10A
# Test: perturbation Mahalanobis distance of morphological profile vs DMSO controls (Mahalanobis distance (SD units)); higher = stronger morphological change, active = 7 or more
# Conditions: screen batch: Batch1_Mahalanobis_Distance; 72 h
# Description: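 MCF10A cells were seeded onto drugs dispensed acoustically into 384-well plates, using one dose per drug chosen from its human peak plasma concentration, and incubated for 72 h at 37 °C. Cells were stained for DNA, tubulin and mitochondria and imaged; 78 CellProfiler features were extracted, plate-normalised and compared with DMSO wells.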
row,SMILES,perturbation Mahalanobis distance
1,O=NN(CCCl)C(=O)NCCCl [Carmustine] (0.2 µM),2.08
2,CC(C)(Oc1ccc(Cl)cc1)C(=O)O [Clofibric Acid] (368 µM),3.07
3,CCCCCCCN(CC)CCCC(O)c1ccc(NS(C)(=O)=O)cc1 (stereo unspecified) [Ibutilide] (0.08 µM),2.16
4,C[C@]12C=CC(=O)C=C1CC[C@@H]1[C@@H]2[C@@H](O)C[C@@]2(C)[C@H]1CC[C@]2(O)C(=O)CO [Prednisolone] (13.9 µM),4.8
5,Cc1nc2n(c(=O)c1CCN1CCC(c3noc4cc(F)ccc34)CC1)CCCC2 [Risperidone] (73 µM),2.9
6,CC(C)C1CCC(C(=O)N[C@H](Cc2ccccc2)C(=O)O)CC1 (stereo partly specified) [Nateglinide] (66.1 µM),2.59
7,NC(=O)[C@@H]1CSSCCC(=O)N[C@@H](CCCCN=C(N)N)C(=O)NCC(=O)N[C@@H](CC(=O)O)C(=O)N[C@@H](Cc2c[nH]c3ccccc23)C(=O)N2CCC[C@H]2C(=O)N1 [Eptifibatide] (5.3 µM),2.23
8,O=C(O)c1cnccn1 [Pyrazinoic Acid] (604.4 µM),2.79
9,CC12CC3CC(C)(C1)CC(N)(C3)C2 [Memantine] (1.3 µM),4.28
10,O=C1OCCN1/N=C/c1ccc([N+](=O)[O-])o1 [Furazolidone] (22.2 µM),3.46
11,CCN(CC)C(=S)S [Sodium Diethyldithiocarbamate Trihydrate] (10 µM),3.67
12,CCCCN(CCCC)CCC(O)c1cc2c(Cl)cc(Cl)cc2c2cc(C(F)(F)F)ccc12 (stereo unspecified) [Halofantrine] (63.9 µM),7.37 (active)
13,CCC(=O)NCC[C@@H]1CCc2ccc3c(c21)CCO3 [Ramelteon] (0.13 µM),2.83
14,C[C@@H]1CCC2[C@@H](C)[C@@H](O)O[C@@H]3OC4(C)CC[C@@H]1[C@@]23OO4 (stereo partly specified) [Dihydroartemisinin] (13.2 µM),10.7 (active)
15,O=C(O)[C@H]1OC(Oc2ccc([C@@H]3[C@@H](CC[C@@H](O)c4ccc(F)cc4)C(=O)N3c3ccc(F)cc3)cc2)[C@H](O)[C@@H](O)[C@@H]1O (stereo partly specified) [Ezetimibe Glucuronide] (47 µM),2.38
16,COc1ccc2c3c1O[C@H]1C[C@@H](O)C=C[C@@]31CCN(C)C2 [Galantamine] (20 µM),2.14
17,CCN(CC)CCNC(=O)c1c(C)[nH]c(/C=C2\C(=O)Nc3ccc(F)cc32)c1C [Sunitinib] (0.73 µM),3.08
18,CN[C@H]1CC[C@@H](c2ccc(Cl)c(Cl)c2)c2ccccc21 [Sertraline] (3.3 µM),2.81
19,CCCc1cc(=O)[nH]c(=S)[nH]1 [Propylthiouracil] (90 µM),2.49
20,Nc1nc(Cl)nc2c1ncn2[C@@H]1O[C@H](CO)[C@@H](O)[C@@H]1F [Clofarabine] (7.5 µM),10.2 (active)

# Same assay, conditions: screen batch: Batch2_Mahalanobis_Distance; 72 h
row,SMILES,perturbation Mahalanobis distance
1,O=NN(CCCl)C(=O)NCCCl [Carmustine] (0.2 µM),2.55
2,CC(C)(Oc1ccc(Cl)cc1)C(=O)O [Clofibric Acid] (368 µM),2.64
3,CCCCCCCN(CC)CCCC(O)c1ccc(NS(C)(=O)=O)cc1 (stereo unspecified) [Ibutilide] (0.08 µM),2.06
4,C[C@]12C=CC(=O)C=C1CC[C@@H]1[C@@H]2[C@@H](O)C[C@@]2(C)[C@H]1CC[C@]2(O)C(=O)CO [Prednisolone] (13.9 µM),3.8
5,Cc1nc2n(c(=O)c1CCN1CCC(c3noc4cc(F)ccc34)CC1)CCCC2 [Risperidone] (73 µM),2.4
6,CC(C)C1CCC(C(=O)N[C@H](Cc2ccccc2)C(=O)O)CC1 (stereo partly specified) [Nateglinide] (66.1 µM),3.16
7,NC(=O)[C@@H]1CSSCCC(=O)N[C@@H](CCCCN=C(N)N)C(=O)NCC(=O)N[C@@H](CC(=O)O)C(=O)N[C@@H](Cc2c[nH]c3ccccc23)C(=O)N2CCC[C@H]2C(=O)N1 [Eptifibatide] (5.3 µM),2.48
8,O=C(O)c1cnccn1 [Pyrazinoic Acid] (604.4 µM),2.79
9,CC12CC3CC(C)(C1)CC(N)(C3)C2 [Memantine] (1.3 µM),3.3
10,O=C1OCCN1/N=C/c1ccc([N+](=O)[O-])o1 [Furazolidone] (22.2 µM),3.27
11,CCN(CC)C(=S)S [Sodium Diethyldithiocarbamate Trihydrate] (10 µM),3.24
12,CCCCN(CCCC)CCC(O)c1cc2c(Cl)cc(Cl)cc2c2cc(C(F)(F)F)ccc12 (stereo unspecified) [Halofantrine] (63.9 µM),2.57
13,Cc1oncc1C(=O)Nc1ccc(C(F)(F)F)cc1 [Leflunomide] (333.1 µM),2.68
14,CCC(=O)NCC[C@@H]1CCc2ccc3c(c21)CCO3 [Ramelteon] (0.13 µM),2.59
15,C[C@@H]1CCC2[C@@H](C)[C@@H](O)O[C@@H]3OC4(C)CC[C@@H]1[C@@]23OO4 (stereo partly specified) [Dihydroartemisinin] (13.2 µM),16.7 (active)
16,O=C(O)[C@H]1OC(Oc2ccc([C@@H]3[C@@H](CC[C@@H](O)c4ccc(F)cc4)C(=O)N3c3ccc(F)cc3)cc2)[C@H](O)[C@@H](O)[C@@H]1O (stereo partly specified) [Ezetimibe Glucuronide] (47 µM),2.09
17,COc1ccc2c3c1O[C@H]1C[C@@H](O)C=C[C@@]31CCN(C)C2 [Galantamine] (20 µM),2.43
18,CCN(CC)CCNC(=O)c1c(C)[nH]c(/C=C2\C(=O)Nc3ccc(F)cc32)c1C [Sunitinib] (0.73 µM),2.88
19,CN[C@H]1CC[C@@H](c2ccc(Cl)c(Cl)c2)c2ccccc21 [Sertraline] (3.3 µM),4.31
20,CCCc1cc(=O)[nH]c(=S)[nH]1 [Propylthiouracil] (90 µM),2.52
21,Nc1nc(Cl)nc2c1ncn2[C@@H]1O[C@H](CO)[C@@H](O)[C@@H]1F [Clofarabine] (7.5 µM),16.5 (active)
